{
  "source": "PubChem BioAssay AID493169",
  "about": "(National Center for Advancing Translational Sciences (NCATS), 2011)",
  "note": "Inconclusive results are not listed. Entries that show only a call come without a potency. The source made the active and inactive calls. The call rests on the fitted dose curve; in most records, active means well fitted inhibition curve with a large enough effect; inconclusive means small, poorly fitted or top-dose-only effect; inactive means flat fitted curve, though single readings scatter. Potency means the concentration at half of the fitted maximal effect.",
  "data": [
    {"experiment": "CHOP2 Reporter Counterscreen Assay for Inhibitors of Ubiquitin-specific Protease USP2a;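 further: activated enterokinase alone at 50 pM in a cell-free format rather than USP2a or CHOP2; nearly all actives have a fitted effect of over 55% in size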", "details": "purified enterokinase, fluorogenic substrate, 485/531 nm; series mostly up to 38.3 µM", "summary_of_the_method": "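Cell-free counterscreen with pre-activated enterokinase alone (50 pM final) in 20mM Tris-HCl pH 8.0, 2mM CaCl2, 2mM beta-mercaptoethanol, 0.05% CHAPS; compound preincubation 30 min RT, reporter substrate 25nM final, fluorescence read after 10 min (Ex 485/Em 531).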", "values": [
      {"compound": "O=[N+]([O-])c1c(NCCO)cc(N2CCN(Cc3ccc4c(c3)OCO4)CC2)c2nonc12", "Potency": "inactive"},
      {"compound": "COc1ccc(OCC(=O)Nc2ccccc2OC)cc1", "Potency": "inactive"},
      {"compound": "COc1cc(/C=C/C(=O)OCC(=O)NC(=O)NCc2ccco2)ccc1OC(F)F", "Potency": "inactive"},
      {"compound": "CCOc1ccc(C=NNc2ccc(S(=O)(=O)Nc3ccccc3C(=O)O)cc2[N+](=O)[O-])cc1", "Potency": "11.2 µM (active)"},
      {"compound": "CC(C)c1ccc(CCNC(=O)c2ccc([N+](=O)[O-])cc2)cc1", "Potency": "inactive"},
      {"compound": "CC(C)n1nc(C(=O)Nc2ccccc2N2CCOCC2)c2ccccc2c1=O", "Potency": "inactive"},
      {"compound": "COc1cc(C)c(S(=O)(=O)NCc2ccc3c(c2)OCO3)cc1C", "Potency": "inactive"},
      {"compound": "Cc1c(C(=O)NCc2c(F)cc(F)cc2F)oc2ccc(S(=O)(=O)N3CCOCC3)cc12", "Potency": "inactive"},
      {"compound": "Cc1ccccc1C(=O)Nc1ccc2nc3n(c(=O)c2c1)CCC3", "Potency": "inactive"},
      {"compound": "CCSc1nc(N2CCCCC2)c2c(c1C#N)CCCC2", "Potency": "inactive"},
      {"compound": "Cc1cc(C(=O)CSc2nnc(Nc3ccccc3F)s2)c(C)n1CC1CCCO1", "note": "(stereo not drawn)", "Potency": "inactive"},
      {"compound": "O=C1/C(=C/C=C/c2ccco2)SC(=S)N1NS(=O)(=O)c1ccccc1", "Potency": "3.55 µM (active)"},
      {"compound": "O=C(CNC(=O)c1ccco1)Nc1ccc(S(=O)(=O)N2CCCC2)cc1", "Potency": "inactive"},
      {"compound": "Cc1ccccc1NC(=O)CSc1nnc(-c2ccco2)c(-c2ccco2)n1", "Potency": "inactive"},
      {"compound": "CC1=CC(C)(C)N(C(=O)c2ccccc2)c2ccccc21", "Potency": "inactive"},
      {"compound": "CC(C)C(=O)Nc1ccc(C(=O)N2CCCCCC2)cc1", "Potency": "inactive"},
      {"compound": "COc1ccc(CNS(=O)(=O)c2ccc(S(=O)(=O)N3CCCCC3)cc2)cc1", "Potency": "inactive"},
      {"compound": "N#Cc1cc(Sc2ccccn2)c(Sc2ccccn2)cc1C#N", "Potency": "inactive"},
      {"compound": "O=C(Cc1ccc(S(=O)(=O)N2CCOCC2)s1)Nc1nc2c(s1)CCCC2", "Potency": "10 µM (active)"},
      {"compound": "Nc1ccccc1S(=O)(=O)NC1=NCCCCC1", "Potency": "inactive"},
      {"compound": "CCOc1ccc2[nH]c(=O)c(CN(Cc3cccs3)Cc3nnnn3C(C)(C)CC)cc2c1", "Potency": "inactive"},
      {"compound": "CCOC(=O)CCCNC(=O)COC(=O)c1cccc(C)c1O", "Potency": "inactive"},
      {"compound": "CCCOc1ccc(/C=C2\\SC(=S)N(CC3CCCO3)C2=O)cc1", "note": "(stereo not drawn)", "Potency": "inactive"}
    ]}
  ]
}
